DAX1 inh-1 = DAX1 (NR0B1) inhibition, primary screen; HEK293T StAR-luciferase reporter, SF-1/DAX-1 repression relief; inhibition, % at 6.8 µM; 1.1% of 370,000 active; AID 652010;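 active = inhibition above the mean over all tested compounds plus 3 SD, cut at about 3.6% in these data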;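 also: 0% = DAX-1 cells with DMSO and 100% = cells lacking DAX-1 with DMSO; higher inhibition means more luminescence from relief of DAX-1 repression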
DAX1 inh-2 = inhibits human nuclear receptor DAX1 | P51843 | HEK293 Gal4-DAX1 luciferase reporter, luminescence | inhibition, % at 6.75 µM | 0.99% of 340,000 active;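 active = inhibition above the mean over all tested compounds plus 3 SD, cut at about 4.2% in these data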;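 also: 0% = DAX1-transfected cells with DMSO and 100% = empty-vector control cells with DMSO; inhibition shows as a rise in luminescence from relieved DAX1 repression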
ssDAF-12 act = activators of S. stercoralis DAF-12 nuclear receptor. HEK293 ssDAF-12/GRIP1 lit1-tk-luc reporter, luminescence; % of 3 µM dafachronic acid response. activation, % at 6.8 µM. 1% of 370,000 active;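 active = activation above the mean over all tested compounds plus 3 SD, cut at about 0.9% in these data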;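 also: 0% = DMSO-only wells and 100% = 3 µM delta7-dafachronic acid wells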
hcDAF-12 act = activates DAF-12 receptor from parasite H. contortus; HEK293 hcDAF-12 lit1-tk-luc reporter, luminescence; 0% DMSO, 100% Δ7-dafachronic acid; 1.4% of 370,000 active; activation, % at 6.8 µM; AID 652067;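 active = activation above the mean of all tested compounds plus 3 SD, cut at about 5.5% in these data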;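 also: 100% = response to 3 µM Δ7-dafachronic acid high control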
hgDAF12 agonist = agonists of H. glycines DAF-12 nuclear receptor; HEK293 GAL4-hgDAF12 UAS-luciferase reporter, agonist luminescence; normalized to butyrate control; activation, % at 6.8 µM; 1.8% of 370,000 active; AID 687014;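 active = activation above a cutoff set at the mean of all screened compounds plus 3 SD, cut at about 10% in these data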;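 also: 0% = DMSO wells and 100% = sodium butyrate wells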
LXRb hcDAF ctr = activates human LXR-beta, counter-screen for hcDAF-12 agonists; shares compounds with hcDAF-12 act; HEK293 Gal4-LXR tk-luc reporter, luminescence, 24 h; normalized: DMSO 0%, positive control 100%; activation, % at 6.8 µM; 3,400 tested, under 10 active; AID 743027;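 active = mean percent activation of the reporter above a cutoff set as the average over tested compounds plus their standard deviation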
Target sequence (P55055 whole entry, looked up, the tested form may be a part): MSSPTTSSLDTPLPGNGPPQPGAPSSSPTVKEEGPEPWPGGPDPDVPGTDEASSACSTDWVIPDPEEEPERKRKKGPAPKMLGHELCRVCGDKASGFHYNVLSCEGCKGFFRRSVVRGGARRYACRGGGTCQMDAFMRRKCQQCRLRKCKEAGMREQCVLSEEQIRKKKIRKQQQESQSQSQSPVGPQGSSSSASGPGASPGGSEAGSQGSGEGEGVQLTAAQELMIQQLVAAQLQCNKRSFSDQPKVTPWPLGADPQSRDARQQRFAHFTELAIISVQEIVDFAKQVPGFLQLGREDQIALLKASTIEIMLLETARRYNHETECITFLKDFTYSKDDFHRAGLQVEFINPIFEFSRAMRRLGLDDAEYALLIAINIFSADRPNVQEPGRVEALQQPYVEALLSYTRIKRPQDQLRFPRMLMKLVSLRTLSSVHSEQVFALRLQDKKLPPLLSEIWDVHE
hcDAF12 conf = confirmation of H. contortus DAF-12 agonists | shares compounds with hcDAF-12 act | HEK293 hcDAF-12 lit1-tk-luc reporter, luminescence; % of Δ7-dafachronic acid response | activation, % at 6.8 µM | 61% of 3,400 active;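 active = mean activation across triplicate tests above the threshold derived from the earlier primary screen, cut at about 5.5% in these data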;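 also: 0% = DMSO only wells and 100% = 3 µM Δ7-dafachronic acid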
* hit, by the source's call; . = no result shown. Compounds with a hit are over-represented: about 4.1% of the library has one in this group of screens.

SMILES | DAX1 inh-1 | DAX1 inh-2 | ssDAF-12 act | hcDAF-12 act | hgDAF12 agonist | LXRb hcDAF ctr | hcDAF12 conf
COC(=O)[C@@H](C)NC(=O)C(Cc1ccc2c(c1)OCO2)NC(C)=O (stereo not given in full) | 0 | . | -1 | -1 | -1 | . | .
COc1ccc(Cl)cc1NC(=O)c1[nH]nc(OC)c1[N+](=O)[O-] | 0 | -1 | 0 | 6.7* | 3 | 0 | 5
CN(Cc1ccc2c(c1)OCCO2)C(=O)CN1C(=O)NC2(CCCCC2)C1=O | -2 | 1 | -1 | 1 | 0 | . | .
COc1cc([N+](=O)[O-])ccc1N/C=C/C(=O)c1cccs1 | 3 | -2 | 2.3* | 17* | 17* | 1 | 16*
CCOc1ccc(NC(=O)C(c2ccccn2)N(C(=O)CCl)c2ccc(OCC)cc2)cc1 (stereo not given) | . | 3 | . | . | . | . | .
O=C(Nc1ccccc1)Nc1nnc(-c2cccs2)s1 | 1 | 0 | 0 | 6.6* | 4 | 0 | 0
COc1ccccc1C(=O)NCC[N+](C)(C)C | 0 | . | -1 | 1 | 2 | . | .
CCCCN1C(=O)c2ccccc2C1C(=O)NC1CCCC1 (stereo not given) | 1 | 0 | -2 | -2 | 0 | . | .
Cc1ccc2c(c1)N(CC(=O)Nc1ccccc1F)C(=O)C(C)O2 (stereo not given) | 0 | 1 | -2 | -2 | 0 | . | .
CC(/C=N/N1CCN(c2ccccn2)CC1)=C\c1ccccc1 | 1 | 2 | -1 | 6.7* | 7 | 0 | 2
Cc1ccc(C(=O)/C=C/Nc2ccccc2C(N)=O)o1 | 3 | 1 | 0 | 9.3* | 12* | 1 | 5
CC(=O)Nc1ccc(NC(=O)C(C)OC(=O)CC2CCCCC2)cc1 (stereo not given) | 3 | 1 | -1 | 1 | 0 | . | .
CCC(CC)C(=O)Nc1cccc(C(=O)NCCc2ccccc2)c1 | 1 | 1 | -1 | 2 | 8 | . | .
CCOC(=O)c1c(C)nc2c(c1-c1cc(OC)c(OC)c(OC)c1)C(=O)c1ccccc1-2 | 1 | 1 | -1 | 5 | -6 | . | .
CC(COc1ccc(C#N)c(F)c1)CN1CCC(C(O)(c2ccccc2)c2ccccc2)CC1 (stereo not given) | -1 | . | -1 | -3 | 4 | . | .
COc1cc(Cl)cc(/C=C/c2ccc3cccc(O)c3n2)c1OC | 1 | 1 | -1 | 0 | 1 | . | .
C/C(=N\OCc1cccc(C(=O)O)c1)c1ccc(Cl)cc1 | 3 | . | 1 | 8.8* | 13* | 1 | 5
CCOC(=O)c1cn[nH]c1NC(=S)Nc1ccc(Cl)cc1 | 2 | . | 0 | 7.9* | 10 | 2 | 10*
Cc1ccc(NC(=O)c2ccc(OCC3CCCO3)cc2)c(C)c1 (stereo not given) | 0 | -1 | -1 | 2 | 0 | . | .
CCCCCCCCN1C(=O)[C@@H](CC(=O)N2CCSCC2)C[C@@]2(C(=O)OC)C1=C[C@H](C(C)(C)C)O[C@@H]2C | -1 | . | -1 | 0 | 1 | . | .
COc1ccc(-c2cn(CCO)c(-c3ccncc3)n2)cc1 | 0 | 0 | -1 | -1 | 0 | . | .
N/C(CS(=O)(=O)c1ccccn1)=N\OC(=O)c1ccccc1Cl | 1 | . | 0 | 7.3* | 8 | 1 | 4
COc1ccc(-c2cc(C(=O)N3CCCCCC3)no2)cc1 | 2 | 6.2* | 0 | 7.6* | 9 | 1 | 4
COc1ccccc1NC(=O)c1oc2ccccc2c1C | -1 | 3 | 2.2* | 7.0* | 9 | 0 | 6.7*
COCCCN1CC(=O)N2C(c3cccc(C)c3)c3[nH]c4ccccc4c3C[C@H]2C1=O (stereo not given in full) | 0 | 0 | -1 | 4 | -2 | . | .
SMILES | DAX1 inh-1 | DAX1 inh-2 | ssDAF-12 act | hcDAF-12 act | hgDAF12 agonist | LXRb hcDAF ctr | hcDAF12 conf
C(=N\Nc1nncc2ccccc12)/c1ccccc1 | 2 | 3 | 0 | 7.7* | 8 | 2 | 14*
CC(=O)C1=C(O)C(=O)N(CCc2ccccc2)C1c1ccccc1[N+](=O)[O-] (stereo not given) | 0 | 3 | 0 | 7.3* | 3 | 0 | 1
O=C(NC1CCCCN(Cc2cccc(C(F)(F)F)c2)C1=O)c1ccc(F)c(F)c1 (stereo not given) | -1 | . | -1 | -3 | -3 | . | .
Cc1ccc(NC(=O)c2ccc3nc[nH]c3c2)nc1 | 9.6* | 1 | 0 | 8.9* | 7 | 1 | 5
CCOC(=O)Cc1c(C)nc2c(-c3cccc(Br)c3)cnn2c1C | 0 | 1 | 0 | 2 | 1 | . | .
O=C1C=C(Nc2ccccc2)C(=O)c2ccccc21 | 0 | -1 | 0 | 7.6* | 8 | 2 | 7.0*
CCCN1CCN(C(=O)c2ccc(S(=O)(=O)N(C)c3ccccc3OC)cc2)CC1 | 1 | 1 | -1 | -2 | -1 | . | .
N#CC1CCN(c2nc(-c3ccc(Br)cc3)cs2)CC1 | . | . | -1 | -1 | 9 | . | .
CC(C)CNS(=O)(=O)CC1NCc2cc3c(cc21)OCO3 (stereo not given) | -1 | . | -1 | -2 | 0 | . | .
COc1ccccc1N1CN(S(=O)(=O)c2ccc(C)cc2)c2nc3ccccc3nc21 | 2 | 2 | 0.9* | 9.1* | 13* | 0 | 4
Cc1cc(C(=O)C(C)OC(=O)c2ccc(NC(=O)CC#N)cc2)c(C)n1-c1ccc(OC(F)F)cc1 (stereo not given) | -3 | -2 | -2 | -3 | 1 | . | .
O=C(NCCc1ccccn1)c1ccc2c(c1)ncn2C1CCCCC1 | 0 | . | 0 | 1 | 3 | . | .
C=CCN(C)CC#Cc1ccc(C)cc1 | 1 | . | -1 | -1 | -2 | . | .
O=C(CCN1CCN(c2ccccc2)CC1)Nc1cccc(Br)c1 | 0 | 1 | -1 | 6.8* | 0 | 0 | 1
O=C(Nc1ccc2c(c1)OCCO2)c1cnc2ccccn2c1=O | 3 | 2 | 0 | 1 | 10 | . | .
O=S(=O)(O)c1ccc(N2N=C(c3ccccc3)CC2c2ccccc2)cc1 (stereo not given) | 0 | 1 | 0 | 7.4* | 4 | 0 | 1
COCCN1CC(=O)N2C(c3cccc(C)c3)c3[nH]c4ccccc4c3C[C@H]2C1=O (stereo not given in full) | 0 | 0 | 1 | 9.6* | -1 | 0 | 3
COc1ccc2c(/C=N/Nc3ccc(C(=O)O)cc3)c[nH]c2c1 | 2 | -1 | 0.9* | 10* | 7 | 1 | 10*
Fc1ccc(-c2nc3c(Cl)cc(C(F)(F)F)cn3c2Cl)cc1 | 1 | 7.9* | 0 | 9.6* | 6 | 1 | 8.7*
CC1C2NC(=O)N(Cc3ccccc3)C1(C)Oc1ccccc12 (stereo not given) | 0 | 1 | -1 | -1 | 0 | . | .
COc1ccc(C(c2c(C)[nH]n(-c3ccccc3)c2=O)c2c(C)[nH]n(-c3ccccc3)c2=O)cc1OC | -1 | 0 | -1 | 7.5* | 0 | 0 | 1
Cc1cc(-c2ccc(F)cc2)nc2cc(C(N)=O)nn12 | -1 | 0 | -1 | -3 | 1 | . | .
